LASV entry inh: Lassa virus entry inhibition. Lassa virus pseudotype entry inhibition, cell reporter. Potency, µM (series often up to 37.9 µM), for inactives: at the highest dose activity change, negative = inhibition, actives largely listed as inhibitors. hit rate 1.2% among 300,000. AID 540256; calls by dose curve; tested in HEK293 cells; note: potency is the fitted concentration of half-maximal effect; % is set by controls: 0 for no effect and ±100 for the full control effect; nearly all actives have a fitted effect of over 50% in size
VACV Venus inh: inhibitors of vaccinia virus (Venus reporter); Vaccinia virus Venus reporter expression, fluorescence; Potency, µM (titrated, usually from 36.5 µM), for inactives: at the top dose activity change, negative = inhibition, actives largely listed as inhibitors; hit rate 0.46% among 330,000; AID 720580; calls by dose curve; tested in A549 cells; note: potency is the fitted concentration of half-maximal effect; % is set by controls: 0 for no effect and ±100 for the full control effect; nearly all actives have a fitted effect of over 30% in size
MARV entry inh: blocks Marburg virus binding to or entry into cells; AID 540276; hit rate 1.8% among 300,000; Marburg virus pseudotyped entry inhibition, cell reporter; Potency, µM (series often up to 37.8 µM), for inactives: top-dose activity change, negative = inhibition, most hits filed as inhibitors; calls by dose curve; tested in HEK293 cells; note: potency is the fitted concentration of half-maximal effect; % is set by controls: 0 for no effect and ±100 for the full control effect
VACV mCherry inh: inhibitors of vaccinia virus infection (mCherry reporter signal); Vaccinia virus mCherry reporter infection, fluorescence; Potency, µM (titrated, usually from 36.5 µM), inactives show at the top dose activity change, negative = inhibition, actives largely listed as inhibitors; hit rate 0.63% among 310,000; calls by dose curve; tested in A549 cells; note: potency is the fitted concentration of half-maximal effect; % is set by controls: 0 for no effect and ±100 for the full control effect; nearly all actives have a fitted effect of over 35% in size
Shiga inhibitor: inhibitors of Shiga toxin in Vero cells | hit rate 9.2% among 290,000 | AID 2315 | inhibition, % at 38.7 µM | Vero cells, Shiga toxin protein synthesis inhibition reporter; in the data active = inhibition mostly above about 28%, no sharp cut-off; inactive = mostly below about 43%; note: 0% is about no effect
CHX counter: counter-screen hit for Shiga toxin inhibitors, cycloheximide; cell reporter, cycloheximide protein synthesis inhibition counterscreen; max response, %; hit rate 12% among 300,000; in the data active = max response mostly above about 13%, no sharp cut-off; inactive = mostly below about 14%; note: read at 38.3 µM for the half of the compounds with a filed dose; 0% is about no effect
An asterisk follows results filed as active; i = inactive; u = inconclusive; x = not tested or not shown; + = active, no number; [ ] = dose if it differs, or a comment. Only a selection was taken, and hits are over-represented in it overall.

SMILES	LASV entry inh	VACV Venus inh	MARV entry inh	VACV mCherry inh	Shiga inhibitor	CHX counter
CC(C)n1c(SCC(=O)N2c3ccccc3Sc3ccccc32)nc2c1c(=O)n(C)c(=O)n2C	u	-17%	9.2µM*	i	-5	-2
CCOC(=O)c1cnc(-c2ccccc2)[nH]c1=O	3%	-11%	2%[46.1 µM]	-22%	-9	1
Cc1nc2cc(NC(=O)Nc3ccc(Br)cc3)ccc2o1	u	-5%	u	i	99*	47*
CC(=O)Oc1c(C)cc(Cl)cc1C(=O)Nc1ccc([N+](=O)[O-])cc1Cl	3.7µM*	x	1.5µM*	x	128*	74*
O=C1CC2(CCN(C(=O)c3ccccc3[N+](=O)[O-])CC2)Oc2ccccc21	-2%	-9%	1%	-20%	x	x
CC(=O)OC[C@H]1O[C@H](CCON=C(C)CCN2CCCCc3nc(C)c(C)cc32)C=C[C@H]1OC(C)=O	x	x	16%[14.2 µM]	x	x	x
Cc1nc(-c2ccc(S(=O)(=O)N3CCOCC3)cc2)cs1	u	-15%	5%[46.1 µM]	-1%	-2	-1
CN(CC(=O)Nc1ccc(Cl)c(C(F)(F)F)c1)C(=O)CCN1C(=O)C2CCCCC2C1=O (centres undefined)	-16%	-17%	u	u	x	x
CC(C)(C)c1csc(NC(=O)Nc2ccccc2)n1	u	-22%	u	-17%	72*	51*
CCc1nn(CC(=O)NCCN(CC(C)C)CC(C)C)c(=O)c2cc3sc(C)cc3n12	x	-13%	2%[46.1 µM]	-12%	x	x
CN(C)c1cccc(C(=O)Nc2nc3ccccc3[nH]2)c1	u	-24%	u	-30%	44	15*
COc1cccc(-n2nnc(-c3nc(-c4ccccc4F)no3)c2C)c1	12%[46.1 µM]	-6%[7.34 µM]	x	-8%[7.34 µM]	x	x
Cc1ccccc1C1c2[nH]c3ccccc3c2CCN1C(=O)c1ccc(=O)n(C)n1 (centres undefined)	u	-12%	u	-17%	9	-2
Cc1cccc(NC(=O)CCn2nc(-c3ccccc3)c3ccccc3c2=O)c1	u	-6%	x	-11%	x	x
O=C(CSc1nc2ccccc2c(=O)n1-c1ccccc1)NC(=O)CN1CCCC1=O	1%	5%	-9%[46.1 µM]	10%	-10	-3
Cc1nc(Nc2nc(CSc3ccc(Cl)cc3)cc(=O)[nH]2)nc2ccccc12	13%	-4%	7%	-13%	-15	7
Nc1nc(-c2ccccc2)[nH]c(=O)c1N=O	x	13µM*	x	u	17	5
COC(=O)c1c(C)oc2c1cc(NS(=O)(=O)c1c(C)cc(C)cc1C)c1ccccc12	u	-14%	u	-16%	x	x
CCn1nnnc1SCC(=O)Nc1ccc(OC)cc1	20%	-4%	-18%[46.1 µM]	-13%	34*	13
O=C(COC(=O)c1ccccc1C(=O)c1ccccc1)Nc1cccc([N+](=O)[O-])c1	u	x	-1%	x	30*	19*
Cc1nc(Nc2nc(-c3ccccc3)cc(=O)[nH]2)nc2ccccc12	u	10µM*	u	10µM*	x	x
O=[N+]([O-])c1cccc(-c2cn3ccccc3n2)c1	-26%	1%	-13%[46.1 µM]	-3%	30	-3
CNC(=O)c1[nH]cnc1C(=O)Nc1ccc(Cl)cc1	x	u	x	i	40	28*
CC(NC(=O)COC(=O)c1ccccc1Nc1ccccc1)c1ccccc1 (centres undefined)	-3%	-17%	-6%	-3%	-12	-4
COc1ccc(C(=O)Nc2ccc(NC(=O)c3cnccn3)cn2)cc1	-20%	-14%	9%	-14%	10	1
SMILES	LASV entry inh	VACV Venus inh	MARV entry inh	VACV mCherry inh	Shiga inhibitor	CHX counter
COc1cccc(Cn2c(OC[C@H]3CCCO3)nc3c2c(=O)n(C)c(=O)n3C)c1	x	x	16%	x	x	x
CCN(CC)c1ccc(/C=C/c2cc(-c3ccccc3)c3ccccc3n2)cc1	x	x	x	x	24	16*
N#CCC(=O)Nc1nc(-c2ccc3c(c2)OCCO3)cs1	x	-17%	x	-10%	56*	32*
Cc1cc(Br)ccc1OCC(=O)NC1CCCC1	x	x	x	x	52*	35*
COc1cccc2cc(-c3ccnc(N)n3)oc12	-19%	-16%	0%	-5%	107*	33*
Cc1ccc(NC(=O)Nc2ccccc2)cc1[N+](=O)[O-]	16%	-14%	10%	-7%	146*	52*
O=C(c1ccccc1)N1CCCCC1CCN1CCCCC1 (centres undefined)	-4%[46.1 µM]	-12%	8%[46.1 µM]	-14%	x	x

Bioassay records deposited in PubChem BioAssay by National Center for Advancing Translational Sciences (NCATS).
